# Test results reported in article PMC7862700, “An all-to-all approach to the identification of sequence-specific readers for epigenetic DNA modifications on cytosine”.
# Tests used:
# Test in all cases: DAPPL (digital affinity profiling via proximity ligation, sequencing); 10 mM Tris-HCl pH 7.5, 50 mM NaCl, 1 mM DTT, 4% glycerol, room temperature, 30 min; GST-TFs on glutathione beads, 16-mer random dsDNA library, 0.1% formaldehyde crosslink after washing; high values mean tight binding
# Details in all cases: protein: recombinant; tags: N-terminal GST; dsDNA, one strand shown
# [1] = target: T1, FLI1 (Homo sapiens, UniProt Q01543 1-452)
# T1 sequence: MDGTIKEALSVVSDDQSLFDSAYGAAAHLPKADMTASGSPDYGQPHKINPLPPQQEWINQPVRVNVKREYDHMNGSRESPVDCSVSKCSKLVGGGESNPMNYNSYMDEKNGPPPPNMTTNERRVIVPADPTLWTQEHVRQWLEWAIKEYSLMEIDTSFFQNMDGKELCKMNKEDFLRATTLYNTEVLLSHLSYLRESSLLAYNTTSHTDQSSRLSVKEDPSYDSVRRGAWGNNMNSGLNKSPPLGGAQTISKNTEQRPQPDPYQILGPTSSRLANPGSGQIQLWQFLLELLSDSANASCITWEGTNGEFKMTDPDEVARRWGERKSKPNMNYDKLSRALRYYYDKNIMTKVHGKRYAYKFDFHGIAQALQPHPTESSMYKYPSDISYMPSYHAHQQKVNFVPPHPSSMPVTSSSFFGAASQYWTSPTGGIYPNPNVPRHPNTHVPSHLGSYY
# In short: (§1)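 Yeast served to express human transcription factors as GST fusions, which were then captured on glutathione beads and labelled with DNA barcodes. Pooled with a tag-only sample, they were incubated with 200 nmole of a 16-mer random double-stranded DNA library for 30 min at room temperature in Tris/NaCl/DTT/glycerol buffer, washed, crosslinked with 0.1% formaldehyde, ligated by proximity, amplified by PCR and sequenced. Dividing each hexamer's read frequency for a factor by its frequency for the tag-only sample gives the binding signal.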
# [2] = target: T2, ELK1 (Homo sapiens, UniProt P19419 1-428)
# T2 sequence: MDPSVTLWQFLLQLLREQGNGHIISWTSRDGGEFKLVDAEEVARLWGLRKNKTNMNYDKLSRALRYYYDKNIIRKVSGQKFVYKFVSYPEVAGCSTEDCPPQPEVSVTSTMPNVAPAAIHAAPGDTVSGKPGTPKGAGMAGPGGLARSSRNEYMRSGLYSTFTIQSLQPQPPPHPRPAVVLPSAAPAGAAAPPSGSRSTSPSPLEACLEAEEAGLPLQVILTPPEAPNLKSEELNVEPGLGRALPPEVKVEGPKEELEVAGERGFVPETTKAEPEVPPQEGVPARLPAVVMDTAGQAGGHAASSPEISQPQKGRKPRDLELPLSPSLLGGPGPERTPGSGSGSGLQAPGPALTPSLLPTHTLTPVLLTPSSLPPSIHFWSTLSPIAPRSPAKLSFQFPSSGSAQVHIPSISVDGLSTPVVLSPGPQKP
# In short: as §1
# [3] = target: T3, ERG (Homo sapiens, UniProt P11308 1-479)
# T3 sequence: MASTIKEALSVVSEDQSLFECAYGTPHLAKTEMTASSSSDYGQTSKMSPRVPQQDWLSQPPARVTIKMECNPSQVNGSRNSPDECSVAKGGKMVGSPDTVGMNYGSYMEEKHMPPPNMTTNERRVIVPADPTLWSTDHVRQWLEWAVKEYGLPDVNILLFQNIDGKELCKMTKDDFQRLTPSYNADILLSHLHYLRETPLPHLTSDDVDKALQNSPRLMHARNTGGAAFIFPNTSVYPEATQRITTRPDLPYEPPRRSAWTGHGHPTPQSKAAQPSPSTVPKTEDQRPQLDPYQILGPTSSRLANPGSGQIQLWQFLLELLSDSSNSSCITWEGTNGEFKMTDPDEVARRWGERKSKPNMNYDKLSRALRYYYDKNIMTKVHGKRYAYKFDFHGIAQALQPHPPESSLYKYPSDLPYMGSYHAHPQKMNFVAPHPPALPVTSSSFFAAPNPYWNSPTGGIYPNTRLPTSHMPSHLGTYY
# In short: as §1
# [4] = target: ELF1 (Homo sapiens, UniProt P32519 1-619)
# In short: as §1
# [5] = target: T4, EHF (Homo sapiens, UniProt Q9NZC4 1-300)
# T4 sequence: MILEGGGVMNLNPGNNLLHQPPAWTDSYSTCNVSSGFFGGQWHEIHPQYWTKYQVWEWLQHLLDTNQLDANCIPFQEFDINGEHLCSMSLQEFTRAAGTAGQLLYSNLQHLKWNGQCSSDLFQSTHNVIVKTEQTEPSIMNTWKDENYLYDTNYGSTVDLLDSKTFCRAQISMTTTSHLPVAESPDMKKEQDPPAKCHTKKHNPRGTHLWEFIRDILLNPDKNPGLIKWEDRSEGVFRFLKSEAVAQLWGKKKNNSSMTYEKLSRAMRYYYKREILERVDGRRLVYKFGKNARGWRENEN
# In short: as §1
# [6] = target: SPI1 (Homo sapiens, UniProt P17947 1-270)
# In short: as §1
# [7] = target: SPIB (Homo sapiens, UniProt Q01892 1-262)
# In short: as §1
# [8] = target: T5, ELK3 (Homo sapiens, UniProt P41970 1-407)
# T5 sequence: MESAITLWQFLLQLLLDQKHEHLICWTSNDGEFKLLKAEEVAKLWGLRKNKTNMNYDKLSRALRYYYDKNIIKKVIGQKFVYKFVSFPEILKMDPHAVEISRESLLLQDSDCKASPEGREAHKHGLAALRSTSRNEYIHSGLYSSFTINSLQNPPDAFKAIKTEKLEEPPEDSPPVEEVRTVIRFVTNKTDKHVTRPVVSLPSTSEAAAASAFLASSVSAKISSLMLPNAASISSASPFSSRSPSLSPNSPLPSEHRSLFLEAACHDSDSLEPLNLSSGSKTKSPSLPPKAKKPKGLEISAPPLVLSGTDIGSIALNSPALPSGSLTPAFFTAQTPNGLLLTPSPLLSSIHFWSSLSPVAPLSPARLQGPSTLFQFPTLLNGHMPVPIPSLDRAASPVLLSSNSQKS
# In short: as §1
# [9] = target: T6, SPIC (Homo sapiens, UniProt Q8N5J4 1-248)
# T6 sequence: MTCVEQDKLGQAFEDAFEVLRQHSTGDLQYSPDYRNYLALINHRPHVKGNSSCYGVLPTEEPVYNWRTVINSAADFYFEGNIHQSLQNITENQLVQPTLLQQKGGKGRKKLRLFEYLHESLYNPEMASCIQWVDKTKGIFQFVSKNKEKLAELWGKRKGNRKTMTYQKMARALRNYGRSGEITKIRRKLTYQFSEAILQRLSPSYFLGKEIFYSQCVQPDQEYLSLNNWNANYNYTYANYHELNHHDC
# In short: as §1
# [10] = target: ELF4 (Homo sapiens, UniProt Q99607 1-663)
# In short: as §1
# [11] = target: T7, ELK4 (Homo sapiens, UniProt P28324-2 1-405)
# T7 sequence: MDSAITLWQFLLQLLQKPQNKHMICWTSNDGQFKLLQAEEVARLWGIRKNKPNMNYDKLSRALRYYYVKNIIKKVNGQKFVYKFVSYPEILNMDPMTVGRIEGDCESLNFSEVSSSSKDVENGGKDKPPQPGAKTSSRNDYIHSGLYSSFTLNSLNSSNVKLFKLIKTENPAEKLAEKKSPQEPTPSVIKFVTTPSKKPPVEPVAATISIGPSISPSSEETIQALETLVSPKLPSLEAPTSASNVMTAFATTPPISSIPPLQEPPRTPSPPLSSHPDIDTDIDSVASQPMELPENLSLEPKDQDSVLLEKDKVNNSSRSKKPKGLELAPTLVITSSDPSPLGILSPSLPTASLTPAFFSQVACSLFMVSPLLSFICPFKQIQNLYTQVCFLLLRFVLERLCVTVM
# In short: as §1
# [12] = target: ETV1 (Homo sapiens, UniProt P50549 1-477)
# In short: as §1
# [13] = target: T8, ERF (Homo sapiens, UniProt P50548 1-548)
# T8 sequence: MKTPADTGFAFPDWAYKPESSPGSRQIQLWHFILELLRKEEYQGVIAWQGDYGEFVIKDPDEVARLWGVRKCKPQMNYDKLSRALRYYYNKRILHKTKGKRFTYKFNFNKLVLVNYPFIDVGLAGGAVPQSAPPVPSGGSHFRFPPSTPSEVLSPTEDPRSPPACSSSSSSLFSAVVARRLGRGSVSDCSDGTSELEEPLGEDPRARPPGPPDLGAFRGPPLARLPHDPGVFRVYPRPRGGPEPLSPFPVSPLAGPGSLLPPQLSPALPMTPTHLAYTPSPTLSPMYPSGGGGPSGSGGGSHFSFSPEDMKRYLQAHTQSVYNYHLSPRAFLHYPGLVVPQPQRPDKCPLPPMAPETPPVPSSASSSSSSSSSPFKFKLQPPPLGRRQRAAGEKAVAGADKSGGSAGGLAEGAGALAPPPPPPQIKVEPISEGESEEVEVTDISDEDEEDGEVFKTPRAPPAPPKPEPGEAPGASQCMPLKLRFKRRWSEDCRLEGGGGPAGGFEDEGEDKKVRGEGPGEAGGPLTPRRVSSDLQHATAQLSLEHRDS
# In short: as §1
# [14] = target: T9, ETV3L (Homo sapiens, UniProt Q6ZN32 1-361)
# T9 sequence: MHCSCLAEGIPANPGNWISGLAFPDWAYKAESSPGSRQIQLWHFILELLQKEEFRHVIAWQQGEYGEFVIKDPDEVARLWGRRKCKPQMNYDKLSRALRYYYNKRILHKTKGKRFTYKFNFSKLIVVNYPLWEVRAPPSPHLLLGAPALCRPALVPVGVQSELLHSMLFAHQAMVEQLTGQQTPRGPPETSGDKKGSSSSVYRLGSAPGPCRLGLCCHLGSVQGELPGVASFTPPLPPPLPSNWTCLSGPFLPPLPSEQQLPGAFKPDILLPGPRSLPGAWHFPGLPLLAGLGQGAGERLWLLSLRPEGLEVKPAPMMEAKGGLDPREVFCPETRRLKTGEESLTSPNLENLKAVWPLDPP
# In short: as §1
# [15] = target: ETV6 (Homo sapiens, UniProt P41212 1-452)
# In short: as §1
# Sequence of SPIB (Q01892 whole entry): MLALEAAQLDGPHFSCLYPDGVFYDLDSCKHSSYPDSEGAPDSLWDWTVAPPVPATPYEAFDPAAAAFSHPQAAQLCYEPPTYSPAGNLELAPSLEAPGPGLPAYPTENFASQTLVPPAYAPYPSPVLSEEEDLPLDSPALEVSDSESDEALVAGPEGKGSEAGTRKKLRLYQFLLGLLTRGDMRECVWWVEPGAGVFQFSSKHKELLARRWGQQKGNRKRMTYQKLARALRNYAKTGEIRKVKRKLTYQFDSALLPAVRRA
# Sequence of ELF1 (P32519 whole entry): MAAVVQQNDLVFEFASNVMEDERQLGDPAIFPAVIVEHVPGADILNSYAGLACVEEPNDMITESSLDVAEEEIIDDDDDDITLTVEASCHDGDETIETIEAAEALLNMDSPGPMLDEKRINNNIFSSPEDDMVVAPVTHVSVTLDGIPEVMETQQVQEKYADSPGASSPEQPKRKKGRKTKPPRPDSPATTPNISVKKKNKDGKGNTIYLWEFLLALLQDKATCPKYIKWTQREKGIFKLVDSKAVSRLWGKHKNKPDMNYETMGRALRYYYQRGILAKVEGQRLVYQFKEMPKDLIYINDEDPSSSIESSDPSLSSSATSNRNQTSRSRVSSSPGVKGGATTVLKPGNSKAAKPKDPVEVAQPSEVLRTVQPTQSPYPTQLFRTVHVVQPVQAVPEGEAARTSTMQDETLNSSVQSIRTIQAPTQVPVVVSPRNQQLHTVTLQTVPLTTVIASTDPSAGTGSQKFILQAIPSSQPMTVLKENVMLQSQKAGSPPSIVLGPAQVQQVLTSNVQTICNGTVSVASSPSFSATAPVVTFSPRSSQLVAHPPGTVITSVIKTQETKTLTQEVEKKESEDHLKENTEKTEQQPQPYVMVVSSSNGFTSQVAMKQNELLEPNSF
# Sequence of ETV1 (P50549 whole entry): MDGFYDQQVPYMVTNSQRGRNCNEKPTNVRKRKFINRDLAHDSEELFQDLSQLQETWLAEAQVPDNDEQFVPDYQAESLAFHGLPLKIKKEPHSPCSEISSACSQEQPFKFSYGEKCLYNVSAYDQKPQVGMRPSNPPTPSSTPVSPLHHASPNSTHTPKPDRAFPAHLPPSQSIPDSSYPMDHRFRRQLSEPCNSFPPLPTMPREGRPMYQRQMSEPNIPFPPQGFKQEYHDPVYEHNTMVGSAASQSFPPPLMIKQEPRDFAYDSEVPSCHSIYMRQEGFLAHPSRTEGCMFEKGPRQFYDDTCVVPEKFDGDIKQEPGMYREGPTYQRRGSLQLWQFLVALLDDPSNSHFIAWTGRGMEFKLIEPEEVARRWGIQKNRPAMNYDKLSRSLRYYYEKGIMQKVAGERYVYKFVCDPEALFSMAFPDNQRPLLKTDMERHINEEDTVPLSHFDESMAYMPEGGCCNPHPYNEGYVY
# Sequence of ETV6 (P41212 whole entry): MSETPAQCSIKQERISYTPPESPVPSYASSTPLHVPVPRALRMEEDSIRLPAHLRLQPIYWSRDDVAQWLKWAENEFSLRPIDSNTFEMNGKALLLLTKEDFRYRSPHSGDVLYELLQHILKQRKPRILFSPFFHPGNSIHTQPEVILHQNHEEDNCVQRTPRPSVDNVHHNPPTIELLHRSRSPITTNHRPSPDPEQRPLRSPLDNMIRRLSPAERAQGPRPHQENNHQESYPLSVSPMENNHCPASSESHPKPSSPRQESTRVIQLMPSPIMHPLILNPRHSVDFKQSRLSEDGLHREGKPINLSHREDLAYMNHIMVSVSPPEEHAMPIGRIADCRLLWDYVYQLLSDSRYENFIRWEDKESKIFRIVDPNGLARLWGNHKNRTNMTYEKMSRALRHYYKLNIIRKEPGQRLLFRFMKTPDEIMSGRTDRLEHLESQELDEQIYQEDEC
# Sequence of ELF4 (Q99607 whole entry): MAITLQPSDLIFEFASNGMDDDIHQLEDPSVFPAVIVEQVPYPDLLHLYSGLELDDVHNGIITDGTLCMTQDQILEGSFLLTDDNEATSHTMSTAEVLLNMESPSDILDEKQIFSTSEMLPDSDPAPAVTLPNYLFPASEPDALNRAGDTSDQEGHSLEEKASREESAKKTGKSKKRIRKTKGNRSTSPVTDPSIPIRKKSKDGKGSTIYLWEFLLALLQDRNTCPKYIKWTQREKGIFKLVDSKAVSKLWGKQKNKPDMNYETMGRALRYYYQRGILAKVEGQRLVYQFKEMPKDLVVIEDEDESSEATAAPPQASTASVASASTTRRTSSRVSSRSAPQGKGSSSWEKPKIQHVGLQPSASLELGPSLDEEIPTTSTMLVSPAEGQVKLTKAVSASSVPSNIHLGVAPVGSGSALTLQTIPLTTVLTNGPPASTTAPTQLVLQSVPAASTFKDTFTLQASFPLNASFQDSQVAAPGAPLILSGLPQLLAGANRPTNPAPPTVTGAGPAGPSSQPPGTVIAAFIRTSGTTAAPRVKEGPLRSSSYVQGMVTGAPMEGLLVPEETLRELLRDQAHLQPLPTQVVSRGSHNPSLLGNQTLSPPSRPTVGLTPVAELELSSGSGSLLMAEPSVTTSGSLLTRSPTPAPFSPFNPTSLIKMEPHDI
sequence,measurement,setting,value
TGGTTG,binding signal,[1],"1.04 fold enrichment (6-mer frequency, TF over GST control)"
same,binding signal,[2],"1.02 fold enrichment (6-mer frequency, TF over GST control)"
same,binding signal,[3],"1.01 fold enrichment (6-mer frequency, TF over GST control)"
same,binding signal,[4],"1.02 fold enrichment (6-mer frequency, TF over GST control)"
same,binding signal,[5],"1.02 fold enrichment (6-mer frequency, TF over GST control)"
same,binding signal,[6],"1.06 fold enrichment (6-mer frequency, TF over GST control)"
same,binding signal,[7],"1.08 fold enrichment (6-mer frequency, TF over GST control)"
same,binding signal,[8],"1.03 fold enrichment (6-mer frequency, TF over GST control)"
same,binding signal,[9],"1.08 fold enrichment (6-mer frequency, TF over GST control)"
same,binding signal,[10],"1.03 fold enrichment (6-mer frequency, TF over GST control)"
same,binding signal,[11],"1.09 fold enrichment (6-mer frequency, TF over GST control)"
same,binding signal,[12],"1.05 fold enrichment (6-mer frequency, TF over GST control)"
same,binding signal,[13],"1.1 fold enrichment (6-mer frequency, TF over GST control)"
same,binding signal,[14],"1.03 fold enrichment (6-mer frequency, TF over GST control)"
same,binding signal,[15],"1 fold enrichment (6-mer frequency, TF over GST control)"
